Reference: PMC7862700, “An all-to-all approach to the identification of sequence-specific readers for epigenetic DNA modifications on cytosine”

Assays:
Assay in all cases: DAPPL (digital affinity profiling via proximity ligation, sequencing); 10 mM Tris-HCl pH 7.5, 50 mM NaCl, 1 mM DTT, 4% glycerol, room temperature, 30 min; GST-TFs on glutathione beads, 16-mer random dsDNA library, 0.1% formaldehyde crosslink after washing; high values mean tight binding
Conditions in all cases: protein: recombinant; tags: N-terminal GST; dsDNA, one strand shown
ETV1 = ETV1 (Homo sapiens, UniProt P50549 1-477)
Chain of ETV1 (P50549 whole entry, the tested form may be a part): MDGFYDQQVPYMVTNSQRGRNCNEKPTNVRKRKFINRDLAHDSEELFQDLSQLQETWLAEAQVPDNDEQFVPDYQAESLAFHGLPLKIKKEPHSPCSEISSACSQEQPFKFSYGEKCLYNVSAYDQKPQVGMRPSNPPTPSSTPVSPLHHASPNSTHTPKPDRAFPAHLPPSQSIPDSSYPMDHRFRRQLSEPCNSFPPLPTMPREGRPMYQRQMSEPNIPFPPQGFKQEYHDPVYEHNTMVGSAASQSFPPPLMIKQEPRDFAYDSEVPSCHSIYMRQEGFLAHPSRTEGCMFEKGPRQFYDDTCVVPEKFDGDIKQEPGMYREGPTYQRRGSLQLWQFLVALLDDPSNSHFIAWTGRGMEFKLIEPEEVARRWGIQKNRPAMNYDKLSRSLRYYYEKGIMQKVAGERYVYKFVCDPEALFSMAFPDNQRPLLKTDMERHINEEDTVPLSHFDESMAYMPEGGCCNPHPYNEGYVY
In short: (§1)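 Sequencing on an Illumina NextSeq500 followed washing, crosslinking with 0.1% formaldehyde, proximity ligation (BsaI/T4 ligase, 1 h, 37 °C) and PCR amplification of pools that had been incubated for 30 min at room temperature with 200 nmole of a random double-stranded 16-mer DNA library in Tris/NaCl/DTT/glycerol buffer. Each pool held DNA-barcoded human transcription factors, expressed in yeast as GST fusions and captured on glutathione beads, plus a tag-only sample. Binding signal is a hexamer's read frequency for a factor divided by its frequency in the tag-only sample.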

ERF = molecular target: T1, ERF (Homo sapiens, UniProt P50548 1-548)
T1 sequence: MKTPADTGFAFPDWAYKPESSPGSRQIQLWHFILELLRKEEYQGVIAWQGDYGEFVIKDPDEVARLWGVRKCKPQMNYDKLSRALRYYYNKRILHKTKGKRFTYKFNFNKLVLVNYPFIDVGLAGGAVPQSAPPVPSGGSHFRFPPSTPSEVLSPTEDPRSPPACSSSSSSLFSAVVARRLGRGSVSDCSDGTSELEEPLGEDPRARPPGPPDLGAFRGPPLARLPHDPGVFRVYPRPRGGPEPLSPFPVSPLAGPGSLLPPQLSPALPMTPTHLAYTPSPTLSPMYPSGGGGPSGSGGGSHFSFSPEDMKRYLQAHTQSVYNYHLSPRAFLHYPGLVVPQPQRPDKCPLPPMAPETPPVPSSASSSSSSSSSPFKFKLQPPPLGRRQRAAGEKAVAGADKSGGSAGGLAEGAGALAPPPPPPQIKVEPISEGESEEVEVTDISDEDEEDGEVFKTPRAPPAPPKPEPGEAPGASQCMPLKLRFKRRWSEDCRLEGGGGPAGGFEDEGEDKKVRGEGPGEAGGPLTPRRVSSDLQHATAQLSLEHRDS
In short: as §1

ETV3L = molecular target: T2, ETV3L (Homo sapiens, UniProt Q6ZN32 1-361)
T2 sequence: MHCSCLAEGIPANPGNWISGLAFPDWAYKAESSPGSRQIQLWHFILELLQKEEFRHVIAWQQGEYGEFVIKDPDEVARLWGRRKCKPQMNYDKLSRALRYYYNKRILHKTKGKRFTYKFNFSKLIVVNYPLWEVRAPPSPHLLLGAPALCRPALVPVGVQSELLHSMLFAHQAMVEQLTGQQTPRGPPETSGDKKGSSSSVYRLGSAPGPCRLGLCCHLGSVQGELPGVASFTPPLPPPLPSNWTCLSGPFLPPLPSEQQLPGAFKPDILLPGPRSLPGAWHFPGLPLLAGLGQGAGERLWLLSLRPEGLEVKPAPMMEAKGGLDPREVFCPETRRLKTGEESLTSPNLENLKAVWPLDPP
In short: as §1

ETS2 = molecular target: T3, ETS2 (Homo sapiens, UniProt P15036 1-469)
T3 sequence: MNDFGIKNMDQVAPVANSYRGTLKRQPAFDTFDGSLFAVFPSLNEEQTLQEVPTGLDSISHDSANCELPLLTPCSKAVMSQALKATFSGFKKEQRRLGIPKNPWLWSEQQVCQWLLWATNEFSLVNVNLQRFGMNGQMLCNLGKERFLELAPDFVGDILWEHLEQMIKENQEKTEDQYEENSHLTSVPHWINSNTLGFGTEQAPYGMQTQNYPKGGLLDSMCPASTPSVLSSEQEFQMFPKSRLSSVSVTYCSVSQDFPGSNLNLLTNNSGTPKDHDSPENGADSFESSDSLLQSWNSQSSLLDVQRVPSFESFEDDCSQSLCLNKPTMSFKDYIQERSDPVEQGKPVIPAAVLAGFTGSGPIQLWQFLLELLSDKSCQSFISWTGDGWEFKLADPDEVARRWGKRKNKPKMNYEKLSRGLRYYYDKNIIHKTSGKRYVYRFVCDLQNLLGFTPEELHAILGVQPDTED
In short: as §1

SPDEF = molecular target: T4, SPDEF (Homo sapiens, UniProt O95238 1-335)
T4 sequence: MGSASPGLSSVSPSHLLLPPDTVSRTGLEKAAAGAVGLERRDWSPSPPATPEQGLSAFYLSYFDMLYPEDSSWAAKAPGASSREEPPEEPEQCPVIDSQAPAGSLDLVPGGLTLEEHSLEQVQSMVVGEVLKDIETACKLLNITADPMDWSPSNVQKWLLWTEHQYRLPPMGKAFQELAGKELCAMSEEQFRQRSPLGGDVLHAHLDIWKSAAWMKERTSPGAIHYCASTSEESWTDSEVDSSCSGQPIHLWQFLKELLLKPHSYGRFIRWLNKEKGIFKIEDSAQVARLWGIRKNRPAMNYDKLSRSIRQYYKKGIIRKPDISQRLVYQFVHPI
In short: as §1

ETV7 = molecular target: T5, ETV7 (Homo sapiens, UniProt Q9Y603 1-341)
T5 sequence: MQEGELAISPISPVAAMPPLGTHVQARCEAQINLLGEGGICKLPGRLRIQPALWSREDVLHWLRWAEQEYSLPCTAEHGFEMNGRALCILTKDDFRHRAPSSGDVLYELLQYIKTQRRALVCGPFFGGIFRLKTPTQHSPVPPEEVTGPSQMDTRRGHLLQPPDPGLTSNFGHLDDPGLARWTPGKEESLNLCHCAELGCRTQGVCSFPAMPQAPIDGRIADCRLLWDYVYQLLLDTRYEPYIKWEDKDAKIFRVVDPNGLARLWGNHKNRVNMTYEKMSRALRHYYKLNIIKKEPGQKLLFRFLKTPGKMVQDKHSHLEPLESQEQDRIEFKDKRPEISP
In short: as §1

ELF5 = molecular target: T6, ELF5 (Homo sapiens, UniProt Q9UKW6-2 1-255)
T6 sequence: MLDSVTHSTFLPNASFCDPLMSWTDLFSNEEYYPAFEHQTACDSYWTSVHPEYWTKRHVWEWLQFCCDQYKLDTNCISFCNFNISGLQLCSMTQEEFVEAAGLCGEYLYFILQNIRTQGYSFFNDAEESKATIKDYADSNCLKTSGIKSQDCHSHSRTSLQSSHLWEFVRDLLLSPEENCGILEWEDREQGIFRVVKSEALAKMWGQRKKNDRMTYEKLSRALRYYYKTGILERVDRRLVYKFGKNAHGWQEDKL
In short: as §1

ETV3 = molecular target: T7, ETV3 (Homo sapiens, UniProt P41162-2 1-143)
T7 sequence: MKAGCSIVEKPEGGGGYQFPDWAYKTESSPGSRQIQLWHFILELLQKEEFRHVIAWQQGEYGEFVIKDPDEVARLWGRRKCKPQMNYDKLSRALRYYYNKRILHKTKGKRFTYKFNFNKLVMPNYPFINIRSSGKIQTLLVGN
In short: as §1

ETV6 = ETV6 (Homo sapiens, UniProt P41212 1-452)
Chain of ETV6 (P41212 whole entry): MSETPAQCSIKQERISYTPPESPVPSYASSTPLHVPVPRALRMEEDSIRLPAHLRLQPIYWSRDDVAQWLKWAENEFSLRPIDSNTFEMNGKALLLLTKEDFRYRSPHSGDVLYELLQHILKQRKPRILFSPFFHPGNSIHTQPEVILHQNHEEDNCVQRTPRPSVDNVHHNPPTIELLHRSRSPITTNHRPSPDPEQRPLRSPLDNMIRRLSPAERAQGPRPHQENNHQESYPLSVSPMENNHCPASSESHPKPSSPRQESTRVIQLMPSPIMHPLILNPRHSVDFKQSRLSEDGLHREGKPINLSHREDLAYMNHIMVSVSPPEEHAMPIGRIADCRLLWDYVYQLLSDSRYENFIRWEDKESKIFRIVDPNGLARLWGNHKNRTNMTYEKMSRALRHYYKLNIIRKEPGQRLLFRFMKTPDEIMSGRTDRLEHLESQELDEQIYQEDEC
In short: as §1

Sequence: CCTATT
- binding signal (ETV1): 1.55 fold enrichment (6-mer frequency, TF over GST control)
- binding signal (ERF): 1.6 fold enrichment (6-mer frequency, TF over GST control)
- binding signal (ETV3L): 1.64 fold enrichment (6-mer frequency, TF over GST control)
- binding signal (ETS2): 1.49 fold enrichment (6-mer frequency, TF over GST control)
- binding signal (SPDEF): 1.51 fold enrichment (6-mer frequency, TF over GST control)
- binding signal (ETV7): 1.52 fold enrichment (6-mer frequency, TF over GST control)
- binding signal (ELF5): 1.53 fold enrichment (6-mer frequency, TF over GST control)
- binding signal (ETV3): 1.52 fold enrichment (6-mer frequency, TF over GST control)
- binding signal (ETV6): 1.59 fold enrichment (6-mer frequency, TF over GST control)
